PubChem BioAssay AID743286 (National Center for Advancing Translational Sciences (NCATS), 2014)
Hit rate of the full screen: of about 1,100 compounds, about 340 (31%) were called active. Inconclusive results (about 40%) are left out. The call rests on the fitted dose curve; in most records, active means well fitted inhibition curve with a large enough effect; inconclusive means small, poorly fitted or top-dose-only effect; inactive means flat fitted curve, though single readings scatter. These entries were drawn from the full list. Entries that show only a call come without a potency.

What follows are compounds tested against Phosphatidylinositol 5-phosphate 4-kinase type-2 alpha (Homo sapiens) (UniProt P48426) (assay: qHTS for Inhibitors of PI5P4K: Confirmation in Primary Assay). Settings: PI5P4Kalpha enzyme, ADP-Glo luminescence, 60 min; series mostly up to 76.9 µM.
How it was run: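 Enzyme/substrate mix dispensed, compound transferred by pin tool, ATP (5 microM final) added to start; incubated 60 min RT. ADP-Glo reagent 1 (45 min) then reagent 2 (30 min); luminescence measured.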
Further: nearly all actives have a fitted effect of over 65% in size.
Potency means the concentration at half of the fitted maximal effect.

Sequence of Phosphatidylinositol 5-phosphate 4-kinase type-2 alpha (Homo sapiens) (P48426 whole entry, looked up): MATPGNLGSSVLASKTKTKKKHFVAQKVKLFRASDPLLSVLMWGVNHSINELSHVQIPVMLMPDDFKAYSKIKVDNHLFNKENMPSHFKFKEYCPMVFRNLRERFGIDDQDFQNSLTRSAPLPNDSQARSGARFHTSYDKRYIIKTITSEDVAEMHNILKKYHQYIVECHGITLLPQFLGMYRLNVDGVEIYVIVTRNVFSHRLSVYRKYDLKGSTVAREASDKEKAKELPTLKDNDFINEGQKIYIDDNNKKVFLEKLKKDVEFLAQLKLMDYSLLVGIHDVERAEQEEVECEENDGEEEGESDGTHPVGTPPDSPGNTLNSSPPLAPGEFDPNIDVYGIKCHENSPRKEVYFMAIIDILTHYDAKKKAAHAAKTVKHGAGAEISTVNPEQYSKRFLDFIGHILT

| SMILES | Potency |
| --- | --- |
| N#CC1=C2SCN(c3ccccc3)CN2C(=O)CC1c1c(Cl)cccc1Cl (stereo unspecified) | 22.4 µM (active) |
| O=C(OCc1nnc(-c2ccccc2)o1)c1ccc2ccccc2n1 | inactive |
| Cc1cc(C(=O)OCC(=O)Nc2c(F)cccc2F)c(C)n1-c1ccccc1 | inactive |
| N#Cc1c(SCC(=O)Nc2nncs2)sc2c(O)cc(=O)[nH]c12 | 8.91 µM (active) |
| COc1ccc(C2=CC3=C(Br)C(=O)C(C)(OC(=O)c4cccs4)C(=O)C3=CO2)cc1 (stereo unspecified) | 22.4 µM (active) |
| COc1ccc(N(C(=O)c2ccccc2)S(=O)(=O)c2cccs2)cc1 | inactive |
| Cc1csc(NC(=O)c2cc(-c3ccco3)nc3ccccc23)n1 | 10 µM (active) |
| CC(C)N(CCC(=O)c1ccc2ccccc2c1)Cc1ccccc1 | inactive |
| CC(C)(C)c1ccc(NC(=O)C2=CC=CN3CCS(=O)(=O)N=C23)cc1 | inactive |
| NC(=O)c1ccsc1NC(=O)c1ccc([N+](=O)[O-])o1 | 12.6 µM (active) |
| O=C(NCC1CCCCC1)c1cccc([N+](=O)[O-])c1 | inactive |
| O=c1c2ccccc2cnn1-c1nc2ccccc2[nH]1 | 25.1 µM (active) |
| O=S1(=O)CC(N2CCSCC2)CN1Cc1cn(Cc2ccc(F)cc2)nn1 (stereo unspecified) | inactive |
| O=C(NCCCCc1ccccc1)c1cccc(NC(=O)C2CC2)c1 | inactive |
| c1cc2c(cc1C1=NNC(=NC3CC3)SC1)OCCO2 | 28.2 µM (active) |
| Cc1nc2ccccc2nc1OCC(=O)NCc1ccc2c(c1)OCO2 | inactive |
| O=C(NCC1CC1)c1ccc(Nc2nc3ccc(Br)cc3[nH]2)cc1 | inactive |
| NC(=S)c1cc2ccc(O)cc2oc1=O | 14.1 µM (active) |
| COc1ccc(C(C(=O)NC2CCCC2)N(C(=O)c2snc(C(N)=O)c2N)c2cccc(O)c2)cc1 (stereo unspecified) | inactive |
| CCS(=O)(=O)Nc1ccc(-c2nc3cccnc3s2)cc1 | 22.4 µM (active) |
| CCCN(C(=O)c1cc(-c2ccco2)nc2ccccc12)c1c(N)n(Cc2ccccc2)c(=O)[nH]c1=O | 15.8 µM (active) |
| CCN(CC)CCCCCC(=O)Nc1ccccc1C(=O)Nc1ccccc1 | inactive |

| SMILES | Potency |
| --- | --- |
| Cc1ccc([N+](=O)[O-])cc1NC(=O)CCSc1ccc(Cl)cc1 | inactive |
| COc1ccc2c(c1)c(=O)oc1c(C)c(OCc3cc(C(=O)O)oc3C)ccc12 | 17.8 µM (active) |
| O=C(CSc1nc(-c2ccccc2)cc(=O)[nH]1)N1CCc2ccccc21 | inactive |
| COc1ccc(CC(=O)NCC(=O)NC(Cc2ccccc2)C(=O)O)cc1 (stereo unspecified) | inactive |
| COc1ccc(N2CC(O)=C(c3nc(-c4ccccc4)cs3)C2=N)cc1 | inactive |
| Cc1cc(C(=O)Nc2cccc3c2O[C@@H](CN(C)S(C)(=O)=O)[C@H](C)CN([C@@H](C)CO)C3=O)n(C)n1 | inactive |
| NS(=O)(=O)c1ccc2c(c1)C1C=CCC1C(C1CC=CCC1)N2 (stereo unspecified) | 28.2 µM (active) |
| O=c1c2c3c(sc2[nH]c(=S)n1Cc1ccco1)CCC3 | 7.08 µM (active) |
| O=[N+]([O-])c1ccc(-c2cc(-c3ccc(Cl)cc3)n[nH]2)cc1 | inactive |
| CCn1c(CC(=O)Nc2ccccc2F)nnc1SCC(=O)NC1CCCCC1 | inactive |
| O=C(c1ccc2nc(-c3ccco3)c(-c3ccco3)nc2c1)N1CCN(c2ncccn2)CC1 | 12.6 µM (active) |
| Cc1ccc(S(=O)(=O)N(C(=O)c2ccco2)c2cc3sc(=O)oc3c3ccccc23)cc1 | inactive |
| COc1cc(C(=O)Nc2scc(-c3ccc(Br)cc3)c2C(=O)O)cc(OC)c1OC | 5.62 µM (active) |
| Cc1cc(C)c(NC(=O)OCCN2CCOCC2)c(C)c1 | inactive |
| Cc1cccnc1NC(=O)CSc1nnc(COc2ccc(C(C)C)cc2)n1C | inactive |
| NC(=O)c1c(NC(=O)c2ccccc2)sc2c1CCC2 | 25.1 µM (active) |
| CCO[C@@H]1OC(C(=O)NCc2ccccc2)=C[C@H](C(C)(C)C)[C@H]1CCCO | inactive |
| O=S(=O)(NCCC1=CCCCC1)c1cccc(S(=O)(=O)N2CCOCC2)c1 | inactive |
| Cc1ccc(C(c2cc(Cl)c3cccnc3c2O)N2CCN(C)CC2)cc1 (stereo unspecified) | 15.8 µM (active) |
| CCN(CC)C(=O)COC(=O)c1cc(-c2ccco2)nc2ccccc12 | 12.6 µM (active) |
| O=C(Oc1ccc2c(c1)OCO2)c1cc2c(s1)CCC2 | 2.24 µM (active) |
| CC(=O)c1ccc(NC(=O)CC2Nc3cccc4cccc(c34)NC2=O)cc1 (stereo unspecified) | 3.98 µM (active) |

| SMILES | Potency |
| --- | --- |
| CCc1nnc(NC(=O)c2ccc(S(C)(=O)=O)cc2)s1 | inactive |
| O=S(=O)(Nc1ccccc1N1CCCCC1)c1ccc(Cl)s1 | inactive |
| COc1ccc(CCCc2nnc(SCc3nc4ccccc4c(=O)[nH]3)n2C)cc1 | inactive |
| Cc1cc(Oc2ccc(C#N)cc2)nc(NCc2ccccc2)n1 | inactive |
| COc1ccc2c(c1)C=C(CN1CCN(Cc3ccccc3C)C(CCO)C1)CO2 (stereo unspecified) | inactive |
| O=C(N[C@@H](Cc1ccccc1)C(=O)OCc1ccccc1)c1nc[nH]c1C(=O)NC(c1ccccc1)c1ccccc1 | inactive |
| Cc1csc(=O)n1CCC(=O)OCC(=O)Nc1ccc(N2CCOCC2)cc1 | inactive |
| Cn1c(=O)c2c(-c3ccccc3)n(-c3cccc(O)c3)cc2n(C)c1=O | inactive |
| O=C(COC(=O)c1ccc(NS(=O)(=O)c2cccs2)cc1O)Nc1nc2ccccc2s1 | 20 µM (active) |
| Cc1c(Cl)cccc1NC(=O)Cn1nnc(C(=O)NCc2cccs2)c1N | inactive |
| Cc1c(C(=O)O)sc2ncnc(N3CCCCC3C)c12 (stereo unspecified) | 10 µM (active) |
| CCCCCCNC(=O)c1cc(-c2ccco2)nc2ccccc12 | 7.08 µM (active) |
| O=C(Cc1ccc(Cl)cc1Cl)Nc1cccc(S(=O)(=O)Nc2ccccc2F)c1 | 3.98 µM (active) |
| CCc1c(C)sc(NC(=O)c2ccoc2C)c1C(N)=O | 12.6 µM (active) |
| Cc1ccc(CSCC(=O)N2CCOCC2)cc1 | inactive |
| O=C(Nc1ccc2c(c1)OCCO2)c1ccccc1F | inactive |
| O=C(COc1cccc2ccccc12)Nc1ccc(Cl)cc1C(=O)O | 25.1 µM (active) |
| CC1(C)Cc2cccc(OCC(=O)NCCOc3ccccc3)c2O1 | inactive |
| CC(C)C(=O)Nc1ccccc1N1CCN(S(C)(=O)=O)CC1 | inactive |
| Cc1cccc(C2Nc3ccccc3C(=O)N2c2ccc(F)cc2)n1 (stereo unspecified) | inactive |
| Cc1cccc(N=c2oc3cc(O)ccc3cc2C(N)=O)c1 | 14.1 µM (active) |
| CN(CC(=O)Nc1ccc(F)cc1)C(=O)c1cc(-c2ccco2)nc2ccccc12 | 14.1 µM (active) |
